One experiment concerns the target Albumin (Bos taurus) (UniProt P02769). The experiment is described as follows: bovine serum albumin binders on microarray, profiling panel, artefact control for SMM control protein annotation, biochemical, small-molecule microarray, Alexa647 label, 635/667 nm fluorescence (AID 1118).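 Also: score merges 667 nm emission intensity and signal-to-noise per printed compound spot.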 As to conditions: BSA-A647 binding, fluorescence 635 nm, higher = more signal.
Experiment [1] can be described thus: small-molecule microarray binders of probe aXIP, primary screen, biochemical, NeuroSMM set, 635/667 nm fluorescence (AID 1119).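 Also: probe is the protein aXip251-270 applied at 1 µg/mL to compound-printed slides; binding of probe to printed compounds measured as 667 nm fluorescence plus signal to noise.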 As to conditions: higher = more signal, called active from +8 up or from −8 down.
Experiment [2] is described as follows: small-molecule binders of probe aNOTCH3, primary screen, biochemical, small-molecule microarray, 635/667 nm fluorescence (AID 1120).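 Also: probe is a biotin-tagged antibody raised against NOTCH3 rather than NOTCH3 protein; score merges spot fluorescence near 667 nm with spot signal to noise.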 As to conditions: higher = more signal.
The nature of experiment [3]: small-molecule binders of probe aNOTCH2, primary screen, biochemical, small-molecule microarray, 635/667 nm fluorescence (AID 1121).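 Also: score merges feature fluorescence read at 667 nm with its signal to noise.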 As to conditions: higher = more signal.
The target in experiment [4] is Carbonic anhydrase 2 (Homo sapiens) (UniProt P00918). Kind of experiment: CAII small-molecule binders, profiling panel, biochemical, small-molecule microarray, Alexa647-labelled CAII (AID 1122). The following applies: CAII-A647 binding fluorescence, higher = more signal.
Experiment [5] can be described thus: COS7 lysate on small-molecule microarray, probe aHis, 635 nm (AID 1123).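 Also: z-score combines 667nm fluorescence intensity with signal-to-noise per printed compound spot.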 As to conditions: COS7 cell lysate, fluorescence, higher = more signal.
A short description of experiment [6]: compound binding in COS7 lysate, probe aLAP1, primary screen, cell lysate, small-molecule microarray (AID 1124).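 Also: lysate comes from COS7 cells expressing LAP1 and is applied at 0.3 µg/mL; score merges spot fluorescence near 667 nm with signal-to-noise over triplicate slides.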 The following applies: probe aLAP1, fluorescence, higher = more signal.
The subject of a further experiment is Sam68 (KHDRBS1). Kind of experiment: Sam68 small-molecule binders, primary screen, biochemical, small-molecule microarray, 635 nm fluorescence (AID 1125).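 Also: score merges 667 nm channel intensity with signal to noise over triplicate slides.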 As to conditions: small-molecule microarray binding, higher = more signal.
Experiment [7] relates to Chordin-like protein 2 (CHRDL2). The experiment is described as follows: CHRDL2 small-molecule binders, primary screen, biochemical, small-molecule microarray, 635 nm fluorescence (AID 1126).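 Also: printed compound slides probed with Chrdl2 protein at 4 µg/mL for 1 h at 4 C; score merges 667 nm emission intensity with signal to noise over three replicate slides.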 As to conditions: small-molecule microarray binding, fluorescence 635 nm; higher = more signal.
Experiment [8] concerns the target Concanavalin-A (Canavalia ensiformis) (UniProt P02866). The experiment is described as follows: ConA small-molecule binders, primary screen, artefact control for SMM control protein annotation, biochemical, small-molecule microarray, Alexa647 label, 635 nm (AID 1127).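 Also: z combines 667 nm emission intensity with signal-to-noise across three replicate slides.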 The following applies: ConA-A647 binding fluorescence, higher = more signal.

The source made the active and inactive calls.

Sequence of Albumin (Bos taurus) (P02769 whole entry, looked up): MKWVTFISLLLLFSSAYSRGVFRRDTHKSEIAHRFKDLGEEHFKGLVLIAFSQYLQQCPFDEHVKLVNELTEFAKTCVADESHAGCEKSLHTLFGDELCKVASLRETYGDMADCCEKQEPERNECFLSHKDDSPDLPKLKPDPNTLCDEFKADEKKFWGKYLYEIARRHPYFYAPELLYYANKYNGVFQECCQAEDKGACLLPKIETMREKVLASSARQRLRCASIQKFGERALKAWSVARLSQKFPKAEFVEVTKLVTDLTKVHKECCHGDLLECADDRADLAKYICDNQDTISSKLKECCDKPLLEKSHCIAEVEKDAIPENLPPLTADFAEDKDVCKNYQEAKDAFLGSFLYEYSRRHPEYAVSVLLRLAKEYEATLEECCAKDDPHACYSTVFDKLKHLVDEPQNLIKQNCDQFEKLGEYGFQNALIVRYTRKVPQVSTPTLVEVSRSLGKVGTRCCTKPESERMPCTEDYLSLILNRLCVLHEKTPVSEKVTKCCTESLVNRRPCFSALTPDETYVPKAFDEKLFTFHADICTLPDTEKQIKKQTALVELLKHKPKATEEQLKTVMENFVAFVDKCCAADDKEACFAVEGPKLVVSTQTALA
Sequence of Concanavalin-A (Canavalia ensiformis) (P02866 whole entry, looked up): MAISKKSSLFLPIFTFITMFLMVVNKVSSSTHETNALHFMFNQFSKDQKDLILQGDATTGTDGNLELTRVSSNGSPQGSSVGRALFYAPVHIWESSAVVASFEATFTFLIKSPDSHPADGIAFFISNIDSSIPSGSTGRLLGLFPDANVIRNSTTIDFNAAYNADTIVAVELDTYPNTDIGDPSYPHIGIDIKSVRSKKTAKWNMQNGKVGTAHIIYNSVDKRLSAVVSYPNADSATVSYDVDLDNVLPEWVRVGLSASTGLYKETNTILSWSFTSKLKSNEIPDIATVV

Consider `[N-]=[N+]=NCc1ccccc1[C@@H]1OC(c2ccc(OCCCO)cc2)=N[C@]1(Cc1ccccc1N=[N+]=[N-])C(=O)N1CCOCC1`, for which the composite z-score is 0.809 in the experiment with Albumin (Bos taurus); 0.387 in experiment [2]; 0.408 in [3]; 0.765 in [4]; 2.9 in [5]; 0.493 in experiment [6]. The composite z-score is 1.29 in the experiment on Sam68 (KHDRBS1), -0.119 in experiment [7] and 1.21 in experiment [8]. In experiment [1], the composite Z-score is 0.105 (inactive).

In the case of `C#CCN(CC=C(C)C)[C@H](CO)c1ccccc1`, the composite z-score is -0.258 in the experiment with Albumin (Bos taurus); 0.0081 in experiment [2]; -0.0819 in experiment [3]; -0.0144 in [4]; -0.41 in experiment [5]; -0.277 in experiment [6]. The results for the composite z-score (in the experiment on Sam68 (KHDRBS1); in experiment [7]; in experiment [8]) were 0.584, -0.184 and -0.711, respectively. Also, the composite Z-score in experiment [1] was 0.289 (inactive).

As for `CC(C)N1C(=O)[C@@]2(Cc3ccccc31)c1ccccc1C(=O)N(C1CCCCC1)[C@H]2c1ccc(CO)cc1`, the composite z-score is -0.352 with Albumin (Bos taurus); 0.0196 in experiment [2]; -0.174 in experiment [3]; 0.156 in [4]; 1.59 in [5]; 0.779 in experiment [6]. Moreover, the composite z-score turned out to be 0.819 with Sam68 (KHDRBS1), 0.78 in experiment [7] and 0.842 in experiment [8]. In experiment [1], the composite Z-score was -0.0662 (inactive).

With `COCCCN1C(=O)[C@@]2(c3ccc([N+](=O)[O-])cc3)CC(=O)N(C3CCCCC3)[C@@H]2c2ccc(CO)cc21`, the composite z-score was -0.132 with Albumin (Bos taurus); -0.207 in experiment [2]; -0.153 in [3]; -0.277 in experiment [4]; 0.143 in experiment [5]; -0.322 in [6]. In addition, the results for the composite z-score (in the experiment on Sam68 (KHDRBS1); in experiment [7]; in experiment [8]) were 0.134, 0.778 and 0.734, respectively. Further, the composite Z-score in experiment [1] was 0.0221 (inactive).

On to `O=C1NC(=O)C2C1C=CC(C(O)Cc1ccccc1)N2Nc1ccc(Cl)cc1Cl` (stereo not given), for which the composite z-score was 0.809 in the experiment with Albumin (Bos taurus); 0.198 in experiment [2]; -0.11 in experiment [3]; 0.803 in experiment [4]; 2.07 in experiment [5]; -0.226 in [6]. Moreover, the composite z-score is -1.18 in the experiment with Sam68 (KHDRBS1), -1.15 in experiment [7] and -0.652 in experiment [8]. For the same compound, the composite Z-score in [1] was -0.082 (inactive).

For `C[C@@]1([C@@H](NC(=O)c2ccccc2)c2ccc(-c3ccccc3)cc2)C[C@H]1C1CCCCC1`, the composite z-score with Albumin (Bos taurus) is 0.373; in experiment [2], 0.106; in [3], 0.378; in [4], -0.137; in experiment [5] it was 0.121; in experiment [6] it was -0.0002. Besides, the results for the composite z-score (in the experiment with Sam68 (KHDRBS1); in [7]; in experiment [8]) were -1.66, -1.51 and -0.867, respectively. The composite Z-score in experiment [1] is 0.309 (inactive).

For the compound `CCCCC=C[C@@H](NC(=O)Oc1cccc(C(F)(F)F)c1)c1ccccc1`, the composite z-score with Albumin (Bos taurus) is 1.02; in experiment [2], 0.888; in experiment [3], 0.39; in [4], 0.755; in experiment [5] it was 0.183; in [6], -0.403. Moreover, the composite z-score in the experiment on Sam68 (KHDRBS1) was 1.27; in [7], -0.0519; in [8], 1.13. Moreover, the composite Z-score in experiment [1] was 0.505 (inactive).

Regarding `O=C1c2ccccc2[C@](Cc2ccccc2I)(C(=O)NC2CC2)[C@H](c2ccc(CO)cc2)N1C1CCCCC1`, the composite z-score in the experiment with Albumin (Bos taurus) was 0.767; in experiment [2] it was 0.174; in experiment [3], -0.0551; in experiment [4], 0.636; in experiment [5], 2.12; in [6], 1.49. Further, the composite z-score was found to be 1.22 with Sam68 (KHDRBS1), 0.273 in experiment [7] and 1.2 in experiment [8]. The composite Z-score in experiment [1] was 0.0542 (inactive).

On to `Cc1ccc(S[C@]2(C(=O)NCCN3CCOCC3)CC(=O)N(Cc3ccccc3Cl)[C@@H]2c2ccc(CO)cc2)cc1`, for which the composite z-score with Albumin (Bos taurus) is 0.429; in experiment [2] it was -0.0362; in experiment [3] it was -0.133; in [4], 0.686; in [5] it was 0.776; in [6], 0.0897. Moreover, the composite z-score was -0.541 in the experiment with Sam68 (KHDRBS1), -1.2 in [7] and -0.199 in [8]. For the same compound, in [1], the composite Z-score was -0.0407 (inactive).

`N#Cc1ccc(NN2C(C(O)c3c(F)cccc3Cl)C=CC3C(=O)N(c4ccccc4)C(=O)C32)cc1` (stereo not given): the composite z-score with Albumin (Bos taurus) is 1.09; in experiment [2], -0.095; in [3] it was 0.0563; in experiment [4], 0.396; in experiment [5] it was 3.25; in experiment [6], 1.55. In addition, the composite z-score is 1.29 in the experiment with Sam68 (KHDRBS1), -0.768 in experiment [7] and 1.13 in [8]. For the same compound, the composite Z-score in [1] is 0.238 (inactive).

As for `COCCCNC(=O)[C@@]1(Cc2ccccc2)N=C(c2ccc(OCCCO)cc2)O[C@H]1c1ccccc1`, the composite z-score is 0.893 with Albumin (Bos taurus); 0.374 in [2]; 0.308 in [3]; 0.79 in experiment [4]; 2.9 in [5]; -0.0127 in [6]. For the same compound, the composite z-score in the experiment on Sam68 (KHDRBS1) was 1.29; in experiment [7], -1.1; in [8], 1.12. The composite Z-score in [1] was 1.14 (inactive).

`COc1cc2c(cc1OC)CN(C(=O)[C@H]1[C@@H]3C(=O)O[C@@H](c4ccccc4)[C@@H](c4ccccc4)N3[C@@H](c3ccc(O)cc3)[C@]13C(=O)Nc1ccc(C#CCNC(N)=O)cc13)CC2`: the composite z-score in the experiment with Albumin (Bos taurus) was -0.176; in experiment [2], 0.0397; in experiment [3], -0.165; in experiment [4], 0.169; in experiment [5] it was 0.103; in experiment [6], 0.523. The composite z-score in the experiment with Sam68 (KHDRBS1) is -0.0579; in experiment [7], 0.702; in experiment [8], 0.212. Further, in experiment [1], the composite Z-score was -0.136 (inactive).

`[N-]=[N+]=NCc1ccccc1[C@@H]1OC(c2ccc(OCCCO)cc2)=N[C@]1(CCS(=O)(=O)c1ccccc1)C(=O)NCCN1CCOCC1`: the composite z-score is 0.899 in the experiment with Albumin (Bos taurus); 0.576 in experiment [2]; 0.0476 in experiment [3]; 0.634 in experiment [4]; 2.86 in experiment [5]; 0.623 in experiment [6]. Further, the values for the composite z-score (with Sam68 (KHDRBS1); in [7]; in experiment [8]) were 1.3, 0.207 and 1.1, respectively. Further, the composite Z-score in experiment [1] is 1.31 (inactive).

As for `CCOC(=O)C[C@H]1[C@H](OC(=O)c2cc3ccccc3oc2=O)[C@@H](NC(=O)Cc2ccc(OC)cc2)c2cc(OCCCO)ccc2N1C(=O)c1ccccc1`, the composite z-score in the experiment with Albumin (Bos taurus) is 0.722; in experiment [2] it was -0.0324; in experiment [3], -0.0986; in [4], 0.091; in experiment [5] it was 0.386; in [6], -0.0727. Further, the composite z-score with Sam68 (KHDRBS1) was 0.687; in [7], 0.328; in experiment [8], -0.256. In addition, in [1], the composite Z-score is 0.311 (inactive).

Source of the values: PubChem BioAssay.
